Measurements published in PubChem BioAssay (Tox21).
Results filed as inconclusive are left out. Calls of active or inactive are those of the source. Calls follow the shape of the dose curve; as a rule, active = well fitted cell-killing curve with a large enough effect in the repeat runs; inconclusive = weak or mixed curves, or effect the other way; inactive = flat fitted curve, though single readings scatter.
% is scaled to controls: 0 for no effect and ±100 for the full control effect; potency is read from the fitted curve at half-maximal effect.

Experiment: qHTS RealTime-Glo MT Cell Viability Assay in HEK293 cells - 24 hour (AID 1224886); also: nearly all actives have a fitted effect of over 50% in size; as to activity change, negative = cytotoxicity: top concentration of the series differs between compounds
Settings: RealTime-Glo luminescence; series mostly up to 76.8 µM; activity change, negative = cytotoxicity: at the top concentration
Summary of the method: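 Nonlytic real-time viability readout: viable cells convert prosubstrate to NanoLuc substrate, giving luminescence proportional to live cell number. HEK293, 600 cells/well, compound added after 5 h, continuous culture at 37 C.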
For `O=C1c2ccccc2C(=O)C1c1nc2ccccc2c(Br)c1O`, the “activity change, negative = cytotoxicity” value was 3.94% (inactive). For `CC(C)=CCC/C(C)=C/CC/C(C)=C/C(=O)OCC(=O)[C@@]1(O)CC[C@H]2[C@@H]3CCC4=CC(=O)C=C[C@]4(C)[C@H]3[C@@H](O)C[C@@]21C`, the Potency was 4.25 µM (active). For `CC(=O)NC1(c2cccc(F)c2)CCN(CC[C@@]2(c3ccc(Cl)c(Cl)c3)CN(c3ccccc3)C(=O)CO2)CC1`, the Potency was 17.4 µM (active). In the case of `Nc1cccc2c1CN(C1CCC(=O)NC1=O)C2=O` (stereo not given), the “activity change, negative = cytotoxicity” value is reported as 1.92% [at 35.3 µM] (inactive). For `COc1cc(Nc2c(C#N)cnc3cc(OCCCN4CCN(C)CC4)c(OC)cc23)c(Cl)cc1Cl`, the Potency was 9.52 µM (active). In the case of `Cc1ccccc1S`, the “activity change, negative = cytotoxicity” value is reported as -14.4% [at 35.3 µM] (inactive). With `CCCCCCCCCCC(=O)O` the “activity change, negative = cytotoxicity” value was 2.23% (inactive). In the case of `CN1CCCC(n2nc(Cc3ccc(Cl)cc3)c3ccccc3c2=O)CC1` (stereo not given), the Potency is reported as 8.49 µM (active). With `CC(=O)Nc1ccc(C)cc1C` the “activity change, negative = cytotoxicity” value was -10.2% (inactive). In the case of `CN1C(C(=O)Nc2ccccn2)=C(O)c2sccc2S1(=O)=O`, the “activity change, negative = cytotoxicity” value is reported as 8.03% [at 35.3 µM] (inactive). With `CCCC(=O)C(=O)O` the “activity change, negative = cytotoxicity” value was 7.19% (inactive). With `CC(=O)Oc1ccc([N+](=O)[O-])cc1CCl` the Potency was 4.36 µM (active). With `CCOC(=O)c1ccc(O)c(O)c1` the “activity change, negative = cytotoxicity” value was -20.8% [at 35.3 µM] (inactive). With `O=C1C(=O)c2ccccc2C(O)=C1C1CCC(c2ccc(Cl)cc2)CC1` (stereo not given) the “activity change, negative = cytotoxicity” value was 0.805% [at 35.3 µM] (inactive). In the case of `CCC(C)(C)OC`, the “activity change, negative = cytotoxicity” value is reported as 5.53% (inactive). With `O=C1c2ccccc2C(=O)C1(O)O` the “activity change, negative = cytotoxicity” value was -1.55% (inactive). For `c1ccc(C[n+]2cccc3ccccc32)cc1`, the “activity change, negative = cytotoxicity” value was -23.9% (inactive). In the case of `CC(CCC(=O)O)C(=O)O` (stereo not given), the “activity change, negative = cytotoxicity” value is reported as -0.052% (inactive). For `Nc1nnc(-c2ccc([N+](=O)[O-])o2)o1`, the “activity change, negative = cytotoxicity” value was -8.95% (inactive). For `OCCOCC#CCOCCO`, the “activity change, negative = cytotoxicity” value was 14.8% (inactive). In the case of `COC(=O)c1nc(Cl)c(Cl)nc1N`, the Potency is reported as 9.52 µM (active). In the case of `COc1ccc(OC(=O)N(CC(=O)O)Cc2ccc(OCCc3nc(-c4ccccc4)oc3C)cc2)cc1`, the “activity change, negative = cytotoxicity” value is reported as -9.25% [at 35.3 µM] (inactive). In the case of `c1ccc2c(c1)CCc1ccccc1N2`, the “activity change, negative = cytotoxicity” value is reported as -14.2% [at 35.3 µM] (inactive). In the case of `O=C(OCC(O)CO)c1ccccc1Nc1ccnc2cc(Cl)ccc12` (stereo not given), the Potency is reported as 7.56 µM (active). In the case of `CC(CN(C)C)C(C)(O)Cc1ccc(Cl)cc1` (stereo not given), the “activity change, negative = cytotoxicity” value is reported as -1.88% [at 35.3 µM] (inactive). In the case of `COc1cc(C(=O)NC2CCN(C)CC2)ccc1Nc1ncc2c(n1)N(C1CCCC1)CC(F)(F)C(=O)N2C`, the Potency is reported as 0.1 µM (active). In the case of `CCOC(C)=O`, the “activity change, negative = cytotoxicity” value is reported as -0.127% (inactive). With `CCOC(=O)OC(C)OC(=O)[C@@H]1N2C(=O)[C@@H](NC(=O)[C@H](N)c3ccccc3)[C@H]2SC1(C)C` (stereo not given in full) the “activity change, negative = cytotoxicity” value was -0.198% [at 35.3 µM] (inactive). With `CN1C(=O)N(c2ccccc2Br)Cc2cnc(Nc3ccc4c(c3)OCC(CO)O4)nc21` (stereo not given) the Potency was 6.92 µM (active). In the case of `Cc1ccc(OC(=O)c2ccccc2O)cc1`, the “activity change, negative = cytotoxicity” value is reported as -17.5% (inactive).
